# The entries come from a sample that favours the strongest signals as a whole.
# B1: B160 (Bifidobacterium sp) (protein)
# chain: MVSHNKRIVAALAAVAAMGIGLAGCGGSDTAGDTKSGSDGGVVNITYMHRLPDSEGMTLVNDIVAKWNKEHPNIQVKATKFDGNAADMIKKLETDVKAGNAPDLAQVGYAEVPEVFTKGLLQDVTDEAAKYKDDFASGPFALMQVDGKTYGLPQDTGPLTYFYNAAEFEKLGITVPKTADELIETAKKTAAQGKYIMTFTPDEAMMMMSGQAGASGPWYKVDGNSWVVNTQTKGSKAVADVYQQLIDNKAALTNPRWDASFDNSIQSGQLIGTVAAAWEAPLFIDSAGGTGAGEWKVTQLGDWFGNGTKTGANGGSGVAVLKGSKHPAEAMEFLDWFNTQVDDLVSQGLVVAATTADAKTPQKWSDYFSGQDVMAEFKTANDNMGDFTYMPGFSAVGAAMKQTAAKAADGSAKVSDVFDTAQKTSVDTLKNLGLSVKE
# What was measured:
# Experiment in all cases: glycan array binding signal (z-score within array); higher = stronger binding
# Details in all cases: glycan notation: IUPAC condensed, linker removed
# [1] = molecular target: Fuc(a1-2)Gal(b1-3)[Fuc(a1-4)]GlcNAc(b1-2)Man(a1-3)[Fuc(a1-2)Gal(b1-3)[Fuc(a1-4)]GlcNAc(b1-2)Man(a1-3)]Man(b1-4)GlcNAc(b1-4)GlcNAc
# In short: (§1)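 Arrays were curated from the Consortium for Functional Glycomics database, 3228 in total, and kept only where the protein sequence was available. Binding is expressed as a within-array Z-score. This score was averaged across arrays of the same protein sequence at different concentrations or buffers and across linkers, and negative values can be read as non-binding.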
# [2] = molecular target: Fuc(a1-2)[Gal(a1-3)]Gal(b1-4)GlcNAc(b1-3)GalNAc
# In short: as §1
# [3] = molecular target: Fuc(a1-2)[Gal(a1-3)]Gal(b1-4)GlcNAc(b1-6)GalNAc
# In short: as §1
# [4] = molecular target: Fuc(a1-2)[Gal(a1-4)]Gal(b1-4)GlcNAc
# In short: as §1
# [5] = molecular target: Fuc(a1-2)[GalNAc(a1-3)]Gal(b1-3)GlcNAc(b1-2)Man(a1-3)[Fuc(a1-2)[GalNAc(a1-3)]Gal(b1-3)GlcNAc(b1-2)Man(a1-6)]Man(b1-4)GlcNAc(b1-4)[Fuc(a1-6)]GlcNAc
# In short: as §1
# [6] = molecular target: Fuc(a1-2)[GalNAc(a1-3)]Gal(b1-4)[Fuc(a1-3)]GlcNAc(b1-3)GalNAc
# In short: as §1
# [7] = molecular target: Fuc(a1-3)[Gal(b1-4)]GlcNAc(b1-3)Gal(b1-3)[Fuc(a1-4)]GlcNAc
# In short: as §1
# [8] = molecular target: Fuc(a1-3)[Gal(b1-4)]GlcNAc(b1-3)Gal(b1-4)[Fuc(a1-3)]GlcNAc(b1-3)Gal(b1-4)[Fuc(a1-3)]GlcNAc
# In short: as §1
# [9] = molecular target: Fuc(a1-3)[Gal3S(b1-4)]GlcNAc6S
# In short: as §1
# Fuc(a1-4)GlcNAc = molecular target: Fuc(a1-4)GlcNAc
# In short: as §1
# Gal(a1-3)Gal(b1-4)GlcNAc = molecular target: Gal(a1-3)Gal(b1-4)GlcNAc
# In short: as §1
# [10] = molecular target: Gal(a1-4)Gal(b1-3)GlcNAc(b1-2)Man(a1-3)[Gal(a1-4)Gal(b1-3)GlcNAc(b1-2)Man(a1-6)]Man(b1-4)GlcNAc(b1-4)GlcNAc
# In short: as §1
# Gal(b1-3)Gal(b1-4)GlcNAc = molecular target: Gal(b1-3)Gal(b1-4)GlcNAc
# In short: as §1
# Gal(b1-3)GalNAc(b1-3)Gal = molecular target: Gal(b1-3)GalNAc(b1-3)Gal
# In short: as §1
# [11] = molecular target: Gal(b1-3)GalNAc(b1-4)Gal(b1-4)Glc
# In short: as §1
# [12] = molecular target: Gal(b1-3)GlcNAc(b1-3)Gal(b1-4)Glc
# In short: as §1
# [13] = molecular target: Gal(b1-3)GlcNAc(b1-3)Gal(b1-4)GlcNAc
# In short: as §1
# [14] = molecular target: Gal(b1-3)GlcNAc(b1-3)Gal(b1-4)GlcNAc(b1-2)Man(a1-3)[Gal(b1-3)GlcNAc(b1-3)Gal(b1-4)GlcNAc(b1-2)Man(a1-6)]Man(b1-4)GlcNAc(b1-4)GlcNAc
# In short: as §1
# [15] = molecular target: Gal(b1-3)GlcNAc(b1-3)Gal(b1-4)GlcNAc(b1-2)[Gal(b1-3)GlcNAc(b1-3)Gal(b1-4)GlcNAc(b1-6)]Man(a1-6)[Gal(b1-3)GlcNAc(b1-3)Gal(b1-4)GlcNAc(b1-2)Man(a1-3)]Man(b1-4)GlcNAc(b1-4)[Fuc(a1-6)]GlcNAc
# In short: as §1
# [16] = molecular target: Gal(b1-3)GlcNAc(b1-3)Gal(b1-4)GlcNAc(b1-3)Gal(b1-4)GlcNAc(b1-2)[Gal(b1-3)GlcNAc(b1-3)Gal(b1-4)GlcNAc(b1-3)Gal(b1-4)GlcNAc(b1-6)]Man(a1-6)[Gal(b1-3)GlcNAc(b1-3)Gal(b1-4)GlcNAc(b1-3)Gal(b1-4)GlcNAc(b1-2)Man(a1-3)]Man(b1-4)GlcNAc(b1-4)[Fuc(a1-6)]GlcNAc
# In short: as §1
# [17] = molecular target: Gal(b1-3)GlcNAc(b1-3)Gal(b1-4)GlcNAc(b1-6)[Gal(b1-3)GlcNAc(b1-3)]Gal(b1-4)Glc
# In short: as §1
# Gal(b1-3)GlcNAc6S = molecular target: Gal(b1-3)GlcNAc6S
# In short: as §1
# [18] = molecular target: Gal(b1-3)[Fuc(a1-4)]GlcNAc(b1-3)Gal(b1-3)[Fuc(a1-4)]GlcNAc
# In short: as §1
# [19] = molecular target: Gal(b1-3)[Neu5Ac(a2-6)]GlcNAc(b1-4)Gal(b1-4)Glc
# In short: as §1
# [20] = molecular target: Gal(b1-4)GlcNAc(b1-2)Man(a1-3)[Man(a1-6)]Man(b1-4)GlcNAc(b1-4)GlcNAc
# In short: as §1
# [21] = molecular target: Gal(b1-4)GlcNAc(b1-2)[Gal(b1-4)GlcNAc(b1-4)]Man(a1-3)[Gal(b1-4)GlcNAc(b1-2)[Gal(b1-4)GlcNAc(b1-6)]Man(a1-6)]Man(b1-4)GlcNAc(b1-4)GlcNAc
# In short: as §1
# Gal3S(b1-4)GlcNAc = molecular target: Gal3S(b1-4)GlcNAc
# In short: as §1
# Gal6S(b1-3)GlcNAc6S = molecular target: Gal6S(b1-3)GlcNAc6S
# In short: as §1
# GalNAc(a1-3)GalNAc = molecular target: GalNAc(a1-3)GalNAc
# In short: as §1
# [22] = molecular target: GalNAc(a1-3)GalNAc(b1-3)Gal(a1-4)Gal(b1-4)GlcNAc
# In short: as §1
# [23] = molecular target: GalNAc(b1-4)GlcNAc(b1-3)GalNAc(b1-4)GlcNAc
# In short: as §1
# [24] = molecular target: GalNAc3S(b1-4)[Fuc(a1-3)]GlcNAc
# In short: as §1
# Glc(a1-4)Glc = molecular target: Glc(a1-4)Glc
# In short: as §1
# [25] = molecular target: GlcNAc(b1-2)[GlcNAc(b1-6)]Man(a1-6)[GlcNAc(b1-4)][GlcNAc(b1-2)Man(a1-3)]Man(b1-4)GlcNAc(b1-4)GlcNAc
# In short: as §1
# [26] = molecular target: GlcNAc(b1-3)Gal(b1-4)GlcNAc(b1-3)Gal(b1-4)GlcNAc(b1-3)Gal(b1-4)GlcNAc(b1-2)[GlcNAc(b1-3)Gal(b1-4)GlcNAc(b1-3)Gal(b1-4)GlcNAc(b1-3)Gal(b1-4)GlcNAc(b1-6)]Man(a1-6)[GlcNAc(b1-3)Gal(b1-4)GlcNAc(b1-3)Gal(b1-4)GlcNAc(b1-3)Gal(b1-4)GlcNAc(b1-2)Man(a1-3)]Man(b1-4)GlcNAc(b1-4)[Fuc(a1-6)]GlcNAc
# In short: as §1
# [27] = molecular target: GlcNAc(b1-3)Gal(b1-4)GlcNAc(b1-6)[GlcNAc(b1-3)Gal(b1-3)]GalNAc
# In short: as §1
# GlcNAc(b1-3)GalNAc = molecular target: GlcNAc(b1-3)GalNAc
# In short: as §1
# GlcNAc(b1-3)Man = molecular target: GlcNAc(b1-3)Man
# In short: as §1
# [28] = molecular target: GlcNAc(b1-3)[GlcNAc(b1-4)][GlcNAc(b1-6)]GlcNAc
# In short: as §1
# [29] = molecular target: GlcNAc(b1-4)GlcNAc(b1-4)GlcNAc
# In short: as §1
# Kdn(a2-3)Gal(b1-3)GlcNAc = molecular target: Kdn(a2-3)Gal(b1-3)GlcNAc
# In short: as §1
# [30] = molecular target: Man(a1-2)Man(a1-2)Man(a1-3)Man
# In short: as §1
# [31] = molecular target: Neu5Ac(a2-3)Gal(b1-3)GalNAc
# In short: as §1
# [32] = molecular target: Neu5Ac(a2-3)Gal(b1-3)GlcNAc(b1-6)GalNAc
# In short: as §1
# [33] = molecular target: Neu5Ac(a2-3)Gal(b1-3)[Neu5Ac(a2-6)]GlcNAc(b1-3)[Fuc(a1-3)[Gal(b1-4)]GlcNAc(b1-6)]Gal(b1-4)Glc
# In short: as §1
# Neu5Ac(a2-3)Gal(b1-4)Glc = molecular target: Neu5Ac(a2-3)Gal(b1-4)Glc
# In short: as §1
# [34] = molecular target: Neu5Ac(a2-3)Gal(b1-4)[Fuc(a1-3)]GlcNAc(b1-3)Gal(b1-4)GlcNAc
# In short: as §1
# [35] = molecular target: Neu5Ac(a2-6)Gal(b1-4)GlcNAc(b1-2)Man(a1-6)[Gal(b1-4)GlcNAc(b1-2)Man(a1-3)]Man(b1-4)GlcNAc(b1-4)GlcNAc
# In short: as §1
# [36] = molecular target: Neu5Ac(a2-6)Gal(b1-4)GlcNAc(b1-2)[Neu5Ac(a2-6)Gal(b1-4)GlcNAc(b1-6)]Man(a1-6)[Neu5Ac(a2-6)Gal(b1-4)GlcNAc(b1-2)Man(a1-3)][GlcNAc(b1-4)]Man(b1-4)GlcNAc(b1-4)GlcNAc
# In short: as §1
# [37] = molecular target: Neu5Ac(a2-6)Gal(b1-4)GlcNAc(b1-3)Gal(b1-4)GlcNAc(b1-3)Gal(b1-4)GlcNAc
# In short: as §1
# [38] = molecular target: Neu5Ac(a2-6)GalNAc(b1-4)GlcNAc
# In short: as §1
# Neu5Ac(a2-8)Neu5Ac = molecular target: Neu5Ac(a2-8)Neu5Ac
# In short: as §1
# [39] = molecular target: Neu5Gc(a2-3)Gal(b1-3)GlcNAc
# In short: as §1
binder,measurement,setting,value
B1,glycan array binding signal (z-score),[1],-0.134
same,glycan array binding signal (z-score),[2],-0.168
same,glycan array binding signal (z-score),[3],-0.163
same,glycan array binding signal (z-score),[4],-0.15
same,glycan array binding signal (z-score),[5],-0.126
same,glycan array binding signal (z-score),[6],-0.135
same,glycan array binding signal (z-score),[7],-0.164
same,glycan array binding signal (z-score),[8],-0.14
same,glycan array binding signal (z-score),[9],-0.145
same,glycan array binding signal (z-score),Fuc(a1-4)GlcNAc,-0.176
same,glycan array binding signal (z-score),Gal(a1-3)Gal(b1-4)GlcNAc,-0.166
same,glycan array binding signal (z-score),[10],-0.093
same,glycan array binding signal (z-score),Gal(b1-3)Gal(b1-4)GlcNAc,11.7
same,glycan array binding signal (z-score),Gal(b1-3)GalNAc(b1-3)Gal,6.25
same,glycan array binding signal (z-score),[11],8.55
same,glycan array binding signal (z-score),[12],4.36
same,glycan array binding signal (z-score),[13],4.98
same,glycan array binding signal (z-score),[14],5.11
same,glycan array binding signal (z-score),[15],8.35
same,glycan array binding signal (z-score),[16],6.21
same,glycan array binding signal (z-score),[17],5.45
same,glycan array binding signal (z-score),Gal(b1-3)GlcNAc6S,6.55
same,glycan array binding signal (z-score),[18],-0.141
same,glycan array binding signal (z-score),[19],6.71
same,glycan array binding signal (z-score),[20],-0.176
same,glycan array binding signal (z-score),[21],-0.18
same,glycan array binding signal (z-score),Gal3S(b1-4)GlcNAc,-0.172
same,glycan array binding signal (z-score),Gal6S(b1-3)GlcNAc6S,-0.179
same,glycan array binding signal (z-score),GalNAc(a1-3)GalNAc,-0.173
same,glycan array binding signal (z-score),[22],-0.166
same,glycan array binding signal (z-score),[23],-0.191
same,glycan array binding signal (z-score),[24],-0.117
same,glycan array binding signal (z-score),Glc(a1-4)Glc,-0.177
same,glycan array binding signal (z-score),[25],-0.149
same,glycan array binding signal (z-score),[26],-0.094
same,glycan array binding signal (z-score),[27],-0.164
same,glycan array binding signal (z-score),GlcNAc(b1-3)GalNAc,-0.154
same,glycan array binding signal (z-score),GlcNAc(b1-3)Man,-0.156
same,glycan array binding signal (z-score),[28],-0.174
same,glycan array binding signal (z-score),[29],-0.167
same,glycan array binding signal (z-score),Kdn(a2-3)Gal(b1-3)GlcNAc,-0.172
same,glycan array binding signal (z-score),[30],-0.159
same,glycan array binding signal (z-score),[31],-0.204
same,glycan array binding signal (z-score),[32],-0.161
same,glycan array binding signal (z-score),[33],-0.173
same,glycan array binding signal (z-score),Neu5Ac(a2-3)Gal(b1-4)Glc,-0.173
same,glycan array binding signal (z-score),[34],-0.165
same,glycan array binding signal (z-score),[35],-0.136
same,glycan array binding signal (z-score),[36],-0.14
same,glycan array binding signal (z-score),[37],-0.145
same,glycan array binding signal (z-score),[38],-0.167
same,glycan array binding signal (z-score),Neu5Ac(a2-8)Neu5Ac,-0.174
same,glycan array binding signal (z-score),[39],-0.189

# From the supplement of paper PMC8728848
